# In PubChem BioAssay (EPA / NIEHS):
# Results filed as inconclusive are left out. Calls of active or inactive are those of the source. How the source made its calls: active means hit-call score of the fitted dose curve at least 0.9, where 1 is the maximum; inconclusive means response in the unintended direction; inactive means score below 0.9.
# Columns and labels:
# [1] = target: Estrogen receptor (Homo sapiens) (UniProt P03372); experiment: OT_ER_ERaERa_1440: Odyssey Thera (OT) 24-hour HEK293T Protein-Complementation Assay for Estrogen Receptor-alpha/-alpha Homodimer (AID 2283349);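 further: hits raise fluorescence above DMSO for agonists and antagonists alike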
# Chain of Estrogen receptor (Homo sapiens) (P03372 whole entry, looked up, the tested form may be a part): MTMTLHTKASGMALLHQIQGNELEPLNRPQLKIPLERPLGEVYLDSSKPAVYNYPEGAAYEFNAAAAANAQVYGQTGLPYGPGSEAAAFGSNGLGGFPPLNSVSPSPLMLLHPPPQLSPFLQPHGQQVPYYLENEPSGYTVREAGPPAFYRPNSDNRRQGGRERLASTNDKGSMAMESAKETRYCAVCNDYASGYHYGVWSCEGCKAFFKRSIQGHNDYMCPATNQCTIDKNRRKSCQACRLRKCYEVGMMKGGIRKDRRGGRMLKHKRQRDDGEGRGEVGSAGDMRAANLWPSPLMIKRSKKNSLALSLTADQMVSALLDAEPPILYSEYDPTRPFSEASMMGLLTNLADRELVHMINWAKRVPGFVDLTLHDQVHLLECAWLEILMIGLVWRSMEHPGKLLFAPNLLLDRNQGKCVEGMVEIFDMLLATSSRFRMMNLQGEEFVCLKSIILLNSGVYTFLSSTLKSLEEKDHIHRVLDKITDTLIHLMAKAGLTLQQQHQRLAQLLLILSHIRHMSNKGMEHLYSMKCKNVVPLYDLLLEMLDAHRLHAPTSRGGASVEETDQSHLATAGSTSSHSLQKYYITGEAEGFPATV
# Outline: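 Readout is the rise in mean fluorescence from reporter fragment complementation when ERα LBD (aa 310-547) units dimerize in HEK293T cells. Measured 24 h after dosing and analysed as increase over DMSO control.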
# [2] = target: Estrogen receptor (Homo sapiens) (UniProt P03372); experiment: OT_ER_ERaERa_0480: Odyssey Thera (OT) 8-hour HEK293T Protein-Complementation Assay for Estrogen Receptor-alpha/-alpha Homodimer (AID 2283351);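 further: rise in fluorescence from reassembled reporter fragments on ERα LBD homodimer in nucleus or whole cell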
# Outline: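 HEK293T cells stably expressing the human ERα ligand-binding domain (aa 310-547) as a homodimer PCA were dosed with compound for 8 h. Gain of fluorescence intensity versus DMSO vehicle was read by laser scanning cytometry.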
# [3] = target: T1, Estrogen receptor (Homo sapiens) + Estrogen receptor beta (Homo sapiens) (UniProt P03372+Q92731); experiment: OT_ER_ERaERb_0480: Odyssey Thera (OT) 8-hour HEK293T Protein-Complementation Assay for Estrogen Receptor-alpha/-beta Heterodimer (AID 2283352)
# T1 sequence (P03372 whole entry, looked up, the tested form may be a part): as above
# T1 sequence (Q92731 whole entry, looked up, the tested form may be a part): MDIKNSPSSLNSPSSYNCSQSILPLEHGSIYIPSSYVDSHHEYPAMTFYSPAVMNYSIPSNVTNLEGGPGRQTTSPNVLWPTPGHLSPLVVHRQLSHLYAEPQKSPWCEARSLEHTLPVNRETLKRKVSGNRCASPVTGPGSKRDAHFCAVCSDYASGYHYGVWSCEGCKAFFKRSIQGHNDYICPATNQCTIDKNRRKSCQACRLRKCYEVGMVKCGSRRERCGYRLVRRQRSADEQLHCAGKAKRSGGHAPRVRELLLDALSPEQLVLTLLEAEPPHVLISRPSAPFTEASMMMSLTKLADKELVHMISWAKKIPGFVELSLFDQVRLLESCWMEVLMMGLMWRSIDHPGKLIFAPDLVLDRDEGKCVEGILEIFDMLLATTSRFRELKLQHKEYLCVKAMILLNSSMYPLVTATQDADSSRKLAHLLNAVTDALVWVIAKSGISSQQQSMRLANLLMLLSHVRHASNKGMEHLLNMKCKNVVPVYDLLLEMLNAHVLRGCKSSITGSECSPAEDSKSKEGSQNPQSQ
# Outline: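 HEK293T cells expressing ER-alpha/ER-beta LBD fusions to complementary reporter fragments were dosed with compound for 8 hours. Heterodimer formation was read as increased nuclear (agonist) or nuclear plus cytoplasmic (antagonist) mean fluorescence intensity versus DMSO vehicle.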
# [4] = target: rat Mineralocorticoid Receptor (MR), Nr3c2 (gene 25672) (UniProt P22199); experiment: NVS_NR_rMR: NovaScreen (NVS) Nuclear Receptor Binding Assay for rat Mineralocorticoid Receptor (MR) (AID 2283355)
# Chain of rat Mineralocorticoid Receptor (MR), Nr3c2 (gene 25672) (P22199 whole entry, looked up): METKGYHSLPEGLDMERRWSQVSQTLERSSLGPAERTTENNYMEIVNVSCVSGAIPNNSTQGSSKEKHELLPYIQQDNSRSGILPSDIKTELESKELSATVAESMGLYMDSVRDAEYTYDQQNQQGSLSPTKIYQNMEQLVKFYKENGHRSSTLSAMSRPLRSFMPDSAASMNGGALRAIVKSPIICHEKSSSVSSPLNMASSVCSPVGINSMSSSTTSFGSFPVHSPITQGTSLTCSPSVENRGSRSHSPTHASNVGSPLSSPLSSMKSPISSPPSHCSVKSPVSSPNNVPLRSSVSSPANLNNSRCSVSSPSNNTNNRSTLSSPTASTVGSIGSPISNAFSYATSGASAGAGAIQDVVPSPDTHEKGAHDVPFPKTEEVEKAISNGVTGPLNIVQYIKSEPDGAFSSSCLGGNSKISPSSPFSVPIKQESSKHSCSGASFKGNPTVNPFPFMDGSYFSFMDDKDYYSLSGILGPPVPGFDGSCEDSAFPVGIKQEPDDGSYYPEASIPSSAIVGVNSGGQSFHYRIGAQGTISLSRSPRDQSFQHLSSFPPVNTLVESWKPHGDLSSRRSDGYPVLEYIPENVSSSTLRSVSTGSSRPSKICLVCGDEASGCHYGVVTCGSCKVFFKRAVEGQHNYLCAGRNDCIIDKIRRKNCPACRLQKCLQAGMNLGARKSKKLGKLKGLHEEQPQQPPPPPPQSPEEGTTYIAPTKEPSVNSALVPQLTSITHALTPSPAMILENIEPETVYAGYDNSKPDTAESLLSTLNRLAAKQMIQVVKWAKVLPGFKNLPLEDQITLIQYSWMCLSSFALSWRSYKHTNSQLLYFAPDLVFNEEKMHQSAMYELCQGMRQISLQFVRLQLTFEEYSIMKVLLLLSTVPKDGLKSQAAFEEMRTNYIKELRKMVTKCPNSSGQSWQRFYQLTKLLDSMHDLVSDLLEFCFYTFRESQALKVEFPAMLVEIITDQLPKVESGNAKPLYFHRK
# Outline: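 Cell-free radioligand binding to MR in adrenalectomized rat brain supernatant, scintillation counted 24 h after dosing. Loss of signal versus DMSO baseline marks displacement. Primary screen in duplicate at 25 uM; actives retested as concentration series.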
# [5] = target: T1, Estrogen receptor (Homo sapiens) + Estrogen receptor beta (Homo sapiens); experiment: OT_ER_ERaERb_1440: Odyssey Thera (OT) 24-hour HEK293T Protein-Complementation Assay for Estrogen Receptor-alpha/-beta Homodimer (AID 2283356);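 further: heteromer of ER alpha and ER beta binding domains; hits raise reporter fluorescence and both agonists and antagonists give an increase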
# Outline: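 HEK293T cells stably expressing a PCA pair of ERα LBD (aa 310-547) and ERβ LBD (aa 263-489) were dosed for 24 h. Fluorescence intensity increase versus DMSO vehicle was fitted as gain-of-signal.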
# [6] = target: Estrogen receptor beta (Homo sapiens) (UniProt Q92731); experiment: OT_ER_ERbERb_0480: Odyssey Thera (OT) 8-hour HEK293T Protein-Complementation Assay for Estrogen Receptor-beta/-beta Homodimer (AID 2283357);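 further: active means signal gain over DMSO baseline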
# Chain of Estrogen receptor beta (Homo sapiens) (Q92731 whole entry, looked up, the tested form may be a part): as the sequence (Q92731 whole entry, looked up, the tested form may be a part) above
# Outline: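 Readout: increase in mean fluorescence intensity (nucleus for agonists; nucleus plus cytoplasm for antagonists) relative to DMSO, from a reporter-fragment complementation of human ER-beta LBD homodimer in HEK293T cells dosed 8 hours.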
# [7] = target: Retinoic acid receptor alpha (Homo sapiens) (UniProt P10276); experiment: NVS_NR_hRAR_Antagonist: NovaScreen (NVS) Nuclear Receptor Binding Assay for human Retinoic Acid Alpha Receptor Antagonism (RAR) (AID 2283358)
# Chain of Retinoic acid receptor alpha (Homo sapiens) (P10276 whole entry, looked up): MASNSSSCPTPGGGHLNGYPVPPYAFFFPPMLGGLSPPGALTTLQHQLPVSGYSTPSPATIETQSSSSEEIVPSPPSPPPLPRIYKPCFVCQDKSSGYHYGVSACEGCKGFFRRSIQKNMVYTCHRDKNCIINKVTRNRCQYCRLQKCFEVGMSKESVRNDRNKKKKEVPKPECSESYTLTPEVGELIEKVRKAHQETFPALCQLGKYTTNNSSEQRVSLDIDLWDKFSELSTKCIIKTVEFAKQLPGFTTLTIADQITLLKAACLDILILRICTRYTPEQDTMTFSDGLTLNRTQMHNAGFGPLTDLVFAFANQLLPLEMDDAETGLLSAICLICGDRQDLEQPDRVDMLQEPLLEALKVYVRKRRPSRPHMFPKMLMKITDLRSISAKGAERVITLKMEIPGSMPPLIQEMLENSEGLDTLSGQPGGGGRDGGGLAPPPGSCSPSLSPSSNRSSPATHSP
# Outline: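 Cell-free TR-FRET binding assay on extracted receptor protein, run in antagonist mode; signal read 2 hours after chemical dosing. Loss of signal was fitted relative to DMSO baseline. Screened at 25 uM in duplicate, actives followed up in concentration series.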
# [8] = target: Estrogen receptor (Homo sapiens) (UniProt P03372); experiment: NVS_NR_hER: NovaScreen (NVS) Nuclear Receptor Binding Assay for human Estrogen Receptor (ER) (AID 2283348)
# Outline: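 Cell-free radioligand binding with protein extracted from MCF7 cells; scintillation counting 18 hours after dosing. Loss of signal versus DMSO baseline read as displacement; primary single-concentration screen at 25 uM in duplicate, actives retested in concentration series.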
# [9] = target: Bile acid receptor (Homo sapiens) (UniProt Q96RI1); experiment: NVS_NR_hFXR_Antagonist: NovaScreen (NVS) Nuclear Receptor Binding Assay for human Farnesoid X Receptor Antagonism (FXR) (AID 2283350)
# Chain of Bile acid receptor (Homo sapiens) (Q96RI1 whole entry, looked up): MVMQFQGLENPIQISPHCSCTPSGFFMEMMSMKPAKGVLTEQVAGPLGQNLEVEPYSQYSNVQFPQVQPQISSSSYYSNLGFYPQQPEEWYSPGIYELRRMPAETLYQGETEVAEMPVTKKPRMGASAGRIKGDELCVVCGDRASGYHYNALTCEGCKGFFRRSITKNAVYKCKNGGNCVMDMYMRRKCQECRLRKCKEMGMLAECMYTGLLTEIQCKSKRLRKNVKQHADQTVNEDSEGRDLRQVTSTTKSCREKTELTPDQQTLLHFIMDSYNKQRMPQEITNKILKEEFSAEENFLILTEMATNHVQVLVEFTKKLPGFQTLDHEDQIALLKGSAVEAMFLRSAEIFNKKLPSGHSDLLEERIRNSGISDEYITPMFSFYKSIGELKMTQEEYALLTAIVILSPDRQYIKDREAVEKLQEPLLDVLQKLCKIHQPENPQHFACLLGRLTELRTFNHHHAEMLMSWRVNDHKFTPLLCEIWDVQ
# Outline: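 Cell-free TR-FRET ligand-binding read-out on human FXR (NR1H4) in antagonist mode, measured 1 h after dosing. Primary screen in duplicate at 25 uM, actives retested in concentration series; signal loss scored versus DMSO.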
# [10] = target: Androgen Receptor/SRC-1 Co-activator, AR (gene 367) (UniProt P10275); experiment: OT_AR_ARSRC1_0960: Odyssey Thera (OT) 16-hour HEK293T Protein-Complementation Assay for Androgen Receptor/SRC-1 Co-activator (AID 2283353);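 further: actives raise the signal above DMSO so potency reflects increased AR and SRC-1 complex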
# Chain of Androgen Receptor/SRC-1 Co-activator, AR (gene 367) (P10275 whole entry, looked up, the tested form may be a part): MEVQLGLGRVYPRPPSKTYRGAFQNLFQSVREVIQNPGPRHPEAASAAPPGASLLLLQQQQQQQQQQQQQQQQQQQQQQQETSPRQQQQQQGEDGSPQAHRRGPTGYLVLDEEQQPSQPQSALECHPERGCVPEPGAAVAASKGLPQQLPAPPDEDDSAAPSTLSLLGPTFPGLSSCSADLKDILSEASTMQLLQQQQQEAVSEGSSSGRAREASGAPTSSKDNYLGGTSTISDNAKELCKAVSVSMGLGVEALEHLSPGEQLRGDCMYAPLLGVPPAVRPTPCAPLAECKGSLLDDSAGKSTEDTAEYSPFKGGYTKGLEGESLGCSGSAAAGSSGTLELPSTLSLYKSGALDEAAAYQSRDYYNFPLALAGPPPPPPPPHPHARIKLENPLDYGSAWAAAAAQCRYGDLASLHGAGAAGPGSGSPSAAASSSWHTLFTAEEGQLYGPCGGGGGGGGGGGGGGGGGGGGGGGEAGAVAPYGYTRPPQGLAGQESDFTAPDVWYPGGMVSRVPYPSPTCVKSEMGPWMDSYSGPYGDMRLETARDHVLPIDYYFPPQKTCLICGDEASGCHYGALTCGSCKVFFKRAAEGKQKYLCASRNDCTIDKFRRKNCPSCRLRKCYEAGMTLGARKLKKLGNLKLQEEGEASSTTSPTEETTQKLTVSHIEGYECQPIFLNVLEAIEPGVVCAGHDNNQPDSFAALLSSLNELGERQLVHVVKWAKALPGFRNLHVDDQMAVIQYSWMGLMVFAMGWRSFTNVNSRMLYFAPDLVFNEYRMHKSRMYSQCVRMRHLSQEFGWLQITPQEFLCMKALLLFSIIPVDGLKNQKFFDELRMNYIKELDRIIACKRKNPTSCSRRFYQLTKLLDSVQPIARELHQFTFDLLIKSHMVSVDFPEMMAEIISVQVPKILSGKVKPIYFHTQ
# Outline: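 HEK293T cells stably expressing AR and SRC-1 fused to split Venus YFP fragments via (Gly4Ser)2 linkers were dosed for 16 h. Nuclear/cytoplasmic fluorescence ratio at 488 nm, ≥400 cells per image, fitted for gain of signal versus DMSO.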
# [11] = target: Androgen Receptor/SRC-1 Co-activator, AR (gene 367) (UniProt P10275); experiment: OT_AR_ARSRC1_0480: Odyssey Thera (OT) 8-hour HEK293T Protein-Complementation Assay for Androgen Receptor/SRC-1 Co-activator (AID 2283354);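 further: hits raise the complementation signal above DMSO so AC50 marks enhancers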
# Outline: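 HEK293T cells stably expressing AR and SRC-1 fused to split Venus YFP fragments via (Gly4Ser)2 linkers were read 8 h after compound dosing. Complementation was imaged at 488 and 635nm, and nuclear/cytoplasmic fluorescence ratio (488nm) was taken over ≥400 cells; gain-of-signal versus DMSO.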
# [12] = target: chimpanzee Androgen Receptor (AR), AR (gene 747460) (UniProt O97775); experiment: NVS_NR_cAR: NovaScreen (NVS) Nuclear Receptor Binding Assay for chimpanzee Androgen Receptor (AR) (AID 2283346);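 further: radioligand displacement from AR measured by scintillation counting in a cell-free assay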
# Outline: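 Cell-free radioligand displacement using receptor protein extracted from Sf9/Sf21 cells; bound radioligand measured by scintillation counting 72 hours after chemical dosing. Loss of signal versus DMSO baseline indicates binding; primary screen single-concentration in duplicate at 25 uM, actives followed in concentration series.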
# [13] = target: human Peroxisome Proliferator-activated Receptor alpha (PPARa), PPARA (gene 5465) (UniProt Q07869); experiment: NVS_NR_hPPARa: NovaScreen (NVS) Nuclear Receptor Binding Assay for human Peroxisome Proliferator-activated Receptor alpha (PPARa) (AID 2283359);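 further: activity means loss of TR-FRET signal versus DMSO baseline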
# Chain of human Peroxisome Proliferator-activated Receptor alpha (PPARa), PPARA (gene 5465) (Q07869 whole entry, looked up): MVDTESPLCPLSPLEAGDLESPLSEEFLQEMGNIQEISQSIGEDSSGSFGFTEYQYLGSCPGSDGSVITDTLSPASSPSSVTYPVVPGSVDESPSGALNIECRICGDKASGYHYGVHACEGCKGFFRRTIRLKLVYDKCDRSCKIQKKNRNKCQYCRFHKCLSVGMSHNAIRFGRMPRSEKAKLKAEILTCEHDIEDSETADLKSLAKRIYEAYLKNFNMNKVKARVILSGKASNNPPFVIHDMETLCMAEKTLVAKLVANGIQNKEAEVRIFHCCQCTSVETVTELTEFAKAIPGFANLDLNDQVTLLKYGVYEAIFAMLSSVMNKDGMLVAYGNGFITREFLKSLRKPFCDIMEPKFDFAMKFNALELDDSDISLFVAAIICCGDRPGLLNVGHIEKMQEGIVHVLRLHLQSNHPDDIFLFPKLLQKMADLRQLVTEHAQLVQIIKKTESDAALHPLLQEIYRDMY
# Outline: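 Cell-free binding assay with extracted human protein, read by TR-FRET 1 h after chemical dosing. Loss of signal relative to DMSO baseline indicates binding. Primary screen used duplicate single concentration (25 uM); actives followed up in concentration series.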
smiles,measurement,setting,value
O=C(O)CC(O)(CC(=O)O)C(=O)O,outcome,[1],inactive
same,outcome,[2],inactive
same,outcome,[3],inactive
same,outcome,[4],inactive
same,outcome,[5],inactive
same,outcome,[6],inactive
same,outcome,[7],inactive
O=C(O)CN(CC(=O)O)CC(=O)O,AC50,[1],10.9 µM (active)
same,outcome,[2],inactive
Cc1ccc(C(C)(C)C)c(O)c1,outcome,[8],inactive
same,outcome,[1],inactive
same,outcome,[2],inactive
same,outcome,[3],inactive
same,AC50,[5],33.9 µM (active)
same,AC50,[6],13.2 µM (active)
CC(C)OC(=O)C(C)(C)Oc1ccc(C(=O)c2ccc(Cl)cc2)cc1,outcome,[8],inactive
same,outcome,[1],inactive
same,outcome,[9],inactive
same,outcome,[2],inactive
same,outcome,[3],inactive
same,AC50,[10],34.4 µM (active)
same,outcome,[11],inactive
same,outcome,[5],inactive
same,outcome,[6],inactive
CCCCCCCCCCCCCCCCO,outcome,[1],inactive
same,outcome,[2],inactive
same,outcome,[5],inactive
CCCCC(CC)COP(=O)(OCC(CC)CCCC)OCC(CC)CCCC (stereo not drawn),AC50,[12],18.1 µM (active)
c1ccc2occc2c1,outcome,[1],inactive
same,outcome,[2],inactive
O=C1CCCCC1,outcome,[1],inactive
same,outcome,[2],inactive
same,outcome,[3],inactive
same,outcome,[10],inactive
same,outcome,[11],inactive
same,outcome,[5],inactive
same,outcome,[6],inactive
CCCCCCC(CCCCCCCCCCC(=O)OCC(COC(C)=O)OC(C)=O)OC(C)=O (stereo not drawn),outcome,[1],inactive
same,outcome,[2],inactive
same,outcome,[5],inactive
same,outcome,[6],inactive
same,outcome,[13],inactive
NC1CCCCC1,outcome,[1],inactive
same,outcome,[2],inactive
same,outcome,[3],inactive
same,outcome,[5],inactive
same,outcome,[6],inactive
Oc1ccc(O)cc1,outcome,[1],inactive
same,outcome,[2],inactive
same,outcome,[3],inactive
same,outcome,[5],inactive
same,outcome,[6],inactive
same,outcome,[13],inactive
